Compound activity: PubChem, National Center for Advancing Translational Sciences (NCATS)
DT40 TDP1 CPT: qHTS for Inhibitors of human tyrosyl-DNA phosphodiesterase 1 (TDP1): qHTS in cells in presence of CPT; AID 686979, 2013; 420,000 tested, 12% active; chicken DT40 Tdp1-/-;hTDP1 cells + 20 nM CPT, ATP luminescence, 48 h; Potency, µM (top dose mostly 46.2 µM), without a hit: top-dose activity change, negative = growth inhibition, hits mostly inhibitors; further: potency means the concentration at half of the fitted maximal effect; on the % scale 0 is the no-effect control and ±100 the full control effect; nearly all actives have a fitted effect of over 55% in size
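Cell growth measured by CellTiter-Glo luminescence after a minimum 48 h, 37 C compound exposure with 20 nM CPT in Tdp1-knockout DT40 cells stably expressing hTDP1, seeded 400/well; qHTS titration format.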
HepG2 tox: qHTS for Inhibitors of TGF-b: Cytotox Counterscreen; HepG2 CAGA-GFP viability, ATP luminescence, 18 h; Potency, µM (titrated, usually from 46.1 µM), inactives show at the top dose activity change, negative = cytotoxicity, usual class: cytotoxic; 410,000 tested, 0.76% active; AID 588856, 2011; further: potency means the concentration at half of the fitted maximal effect
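HepG2 CAGA-GFP cells (1000/well, DMEM with 1% FBS) received compound, then TGF-beta at 500 pg/mL final, and were incubated 18 hours at 37 degrees C. Viability was read by CellTiter-Glo luminescence. Media-only wells were set as complete cell-killing and DMSO as no toxicity.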
TDP1 block: qHTS Assay for Inhibitors of Tyrosyl-DNA Phosphodiesterase (TDP1); Tyrosyl-DNA phosphodiesterase 1 (Homo sapiens), Q9NUW8; 350,000 tested, 0.28% active; recombinant TDP1, AlphaScreen DNA substrate cleavage; AID 485290, 2010; Potency, µM (doses to about 130 µM), without a hit: at the top dose activity change, negative = inhibition, hits mostly inhibitors; further: potency means the concentration at half of the fitted maximal effect; on the % scale 0 is the no-effect control and ±100 the full control effect; nearly all actives have a fitted effect of over 40% in size
Target sequence (Q9NUW8 whole entry, looked up): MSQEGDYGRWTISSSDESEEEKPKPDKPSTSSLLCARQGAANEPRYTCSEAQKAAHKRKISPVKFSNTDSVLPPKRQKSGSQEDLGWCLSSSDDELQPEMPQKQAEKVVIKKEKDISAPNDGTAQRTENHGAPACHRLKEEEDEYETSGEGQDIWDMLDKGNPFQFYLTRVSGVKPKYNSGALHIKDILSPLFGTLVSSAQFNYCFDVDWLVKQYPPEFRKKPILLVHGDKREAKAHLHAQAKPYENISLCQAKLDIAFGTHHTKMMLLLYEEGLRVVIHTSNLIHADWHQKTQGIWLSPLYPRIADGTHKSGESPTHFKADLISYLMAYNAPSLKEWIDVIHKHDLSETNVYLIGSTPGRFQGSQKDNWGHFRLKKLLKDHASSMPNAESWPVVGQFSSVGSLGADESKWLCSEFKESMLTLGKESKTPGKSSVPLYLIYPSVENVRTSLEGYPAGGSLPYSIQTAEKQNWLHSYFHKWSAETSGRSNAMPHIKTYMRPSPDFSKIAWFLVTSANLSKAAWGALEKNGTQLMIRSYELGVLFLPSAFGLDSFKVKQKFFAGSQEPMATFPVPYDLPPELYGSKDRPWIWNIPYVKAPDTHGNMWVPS
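Compounds were preincubated with Tdp1 (1 nM final) for 15 min at room temperature before substrate (15 nM final) started a 5 min reaction; beads (10 ug/ml final) were then added for 10 min before AlphaScreen detection.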
DT40 TDP1 no CPT: qHTS for Inhibitors of human tyrosyl-DNA phosphodiesterase 1 (TDP1): qHTS in cells in absence of CPT; DT40 Tdp1-/- hTDP1 cells, no CPT, ATP luminescence, 48 h; 420,000 tested, 15% active; AID 686978, 2013; Potency, µM (series often up to 46.2 µM), without a hit: top-dose activity change, negative = growth inhibition, usual class: inhibitors; further: potency means the concentration at half of the fitted maximal effect; on the % scale 0 is the no-effect control and ±100 the full control effect; nearly all actives have a fitted effect of over 55% in size
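Chicken DT40 Tdp1-/- cells stably complemented with human TDP1 were seeded at 400 cells/well with DMSO in place of 20 nM camptothecin. After compound pinning, cells grew at least 48 hr at 37 °C; viability read by CellTiter-Glo luminescence.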
TGFb inhibitor: qHTS for Inhibitors of TGF-b | HepG2 CAGA-GFP TGF-b/SMAD3 reporter, GFP fluorescence, 18 h; TGF-beta stimulated, 500 pg/mL final | Potency, µM (series often up to 46.1 µM), for the others: at the top dose activity, negative = inhibition, most hits filed as inhibitors | 410,000 tested, 1.2% active; further: potency means the concentration at half of the fitted maximal effect; on the % scale 0 is the no-effect control and ±100 the full control effect; nearly all actives have a fitted effect of over 65% in size
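TGF-beta reporter screen: HEPG2 CAGA-GFP, 1% FBS, 500 pg/mL TGF-beta final, 18 h; per-cell GFP summed per well; curves fitted and categorized by class.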
IL1B secr inh: qHTS for Inhibitors of Inflammasome Signaling: IL-1-beta AlphaLISA Primary Screen | activity change, % at 57.5 µM | THP-1 LPS/ATP IL-1B secretion, AlphaLISA, 16 h; active compounds read low | 360,000 tested, 4.7% active; in the data active means activity change below about -50%; inconclusive means mostly about -30% to -49%; further: on the % scale 0 is the no-effect control and ±100 the full control effect
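THP-1 cells pretreated 1 hr with compounds (up to 57.5 uM final), then stimulated with LPS (250 ng/mL final) plus ATP (1.25 mM final); secreted IL-1B measured by AlphaLISA after 16 hr, decreased signal indicating inhibition.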
Active calls of the source: *; ? = inconclusive; nt = not tested or not shown; [ ] = remark or other dose. Shown are actives, neighbours in structure and some others; about 19% of the full set was active somewhere. Unless noted, the call rests on the fitted dose curve; in most records, active means well fitted curve in the direction sought with a large enough effect; inconclusive means small, poorly fitted or top-dose-only effect, or another doubt; inactive means no such curve, though single readings can be large; an effect the other way counts as inactive or inconclusive.

SMILES	DT40 TDP1 CPT	HepG2 tox	TDP1 block	DT40 TDP1 no CPT	TGFb inhibitor	IL1B secr inh
Cc1ccc(OCCC(=O)OCC(=O)N2CCN(S(=O)(=O)c3ccc(Cl)cc3)CC2)cc1	?	0%	6%[0.505 µM]	?	-10%	-59*
Cc1ccc(C)c(N2CCN(C(=O)Nc3cn(CC(C)C)c(=O)c4ccccc34)CC2)c1	13µM*	-24%	8%	16µM*	?	nt
O=C(CCn1nc(-c2ccc(Cl)cc2)c2ccccc2c1=O)Nc1ccc(OC(F)(F)F)cc1	-24%	-1%	-1%	?	0%	nt
COc1cc(NC(=O)Cn2c(=O)cc(C)c3c(C)nn(-c4ccc(C)cc4)c32)cc(OC)c1	-9%	7%	7%	-14%	-12%	nt
Cc1cc(Cl)ccc1C(=O)C1CCCN(C(=O)c2cncs2)C1 (centres undefined)	?	-4%	5%	?	-2%	7
Cc1ccccc1NC(=O)c1c(NC(=O)C(C)Oc2cccc(Cl)c2)sc2c1CCCC2 (centres undefined)	-20%	0%	-10%[12.3 µM]	-18%	0%	nt
Cc1cc(C)c(NC(=O)/C(=C/c2ccco2)c2ccccc2)c(C)c1	?	-22%	3%	?	13%	21
Cc1occc1C(=O)N/N=C/c1c(O)ccc2ccccc12	0.65µM*	-15%	nt	1µM*	?	125
CCOc1cc(CNC(=O)c2ccc3c(c2)N(C)C(=O)C2CCCCN32)cc(OCC)c1OCC (centres undefined)	?	-35%	5%	?	0%	nt
O=C(N/N=C/C(Br)=C/c1ccccc1)C1CC1	8.2µM*	-16%	5%	13µM*	-3%	-76*
CCN(CC)S(=O)(=O)c1ccc(C(C)NC(=O)C2CCCN2C(=O)c2cccs2)cc1 (centres undefined)	-9%	2%	-3%	?	1%	4
Cc1c(C(=O)NCc2cccs2)oc2ccccc12	-11%	4%	7%	-4%	-3%	-10
O=C(NC1CCCCC1)/C(=C/c1ccc(Cl)cc1)NC(=O)c1ccccc1	?	32%	4%[2.28 µM]	?	40%	nt
CCc1ccc(NC(=O)CS(=O)CC(=O)Nc2ccc(N3CCOCC3)cc2)cc1 (centres undefined)	-11%	4%	50µM*	?	7%	11
NCCc1nc(-c2ccccc2)cs1	4%	-10%	6%	-23%	14%	-52*
Cc1ccc(S(=O)(=O)N(C)C)cc1NC(=S)NC1CCCC(C)C1C (centres undefined)	21µM*	9%	-4%	?	-1%	-4
C(=C\c1c[nH]c2ccccc12)/c1cc[n+](C2CCCCC2)cc1	-12%	-30%	nt	?	-15%	nt
COc1cc(OC)c2c(=O)c(OC)c(-c3ccc(OC)c(OC)c3)oc2c1	?	-5%	15%[56.1 µM]	?	18%	?
COc1ccc(C2CC=C(C(C)=O)CN2S(=O)(=O)c2ccc(Cl)cc2)cc1 (centres undefined)	16µM*	-3%	nt	16µM*	-8%	-22
COCC(=O)N/N=C\c1ccccc1OC/C=C/c1ccccc1	?	-25%	3%	26µM*	-18%	41
O=C(/C(=N/N=C/c1ccc(O)c(O)c1)c1ccccc1)c1ccccc1	7.3µM*	-96%	6%	8.2µM*	?	-76*
Nc1ccc2cccnc2c1	?	-16%	nt	-29%	-2%	nt
O=C1C=CN(C2OC(CO)C(O)C2O)C(=O)C1 (centres undefined)	8.2µM*	6%	nt	3.7µM*	-4%	-9
Nc1cccc(S(=O)(=O)N2CCOCC2)c1	1%	-3%	1%	17%	-5%	nt
COc1ccc(Nc2cc(C)c3ccc(O)cc3n2)cc1	23µM*	-41%	5%	16µM*	?	-50*
SMILES	DT40 TDP1 CPT	HepG2 tox	TDP1 block	DT40 TDP1 no CPT	TGFb inhibitor	IL1B secr inh
N#CCCC(CCC#N)(CCC#N)c1cc[n+](CCc2ccccn2)cc1	4%	8%	-4%	-6%	6%	-4
Cc1cc(C(=O)N/N=C/c2cccnc2)c2ccccc2n1	?	-2%	-4%	?	-2%	40
O=C(/C=C/c1ccccc1)NC(=S)Nc1ccc(CN2CCOCC2)cc1	?	0%	5%	18µM*	-24%	-109*
CCOC(=O)c1c(CN2CCN(c3ccccc3)CC2)oc2ccc(O)cc12	?	-3%	8%	?	-13%	67
Cc1ccc(C(=O)Nc2nc(-c3ccccn3)cs2)o1	5.8µM*	2%	12%	3.7µM*	?	165
CCC1CN(CCNC(=O)c2cc(C(C)C)nn2C)Cc2cc(OC)ccc2O1 (centres undefined)	-13%[9.04 µM]	nt	nt	-23%	nt	nt
CN(C)Cc1ccccc1-c1cncnc1NC1CC1	-3%	nt	-5%	-13%	nt	nt
Cc1ccc2nc3c(cc(C(N)=S)c(=N)n3CCCOC(C)C)c(=O)n2c1	16µM*	-40%	5%	16µM*	25%	-9
CCC(C)c1ccccc1OCCn1c(CCNC(=O)C2CCCCC2)nc2ccccc21 (centres undefined)	?	-1%	1%	?	7%	nt
